Experimental data reported in the supplement of paper PMC8728848.
This is one part of a sample in which the strongest signals are shown more often than they occur.

Legend:
Assay in all cases: glycan array binding signal (z-score within array); higher = stronger binding
Conditions in all cases: glycan notation: IUPAC condensed, linker removed
[1] = biological target: Glc(a1-6)Glc(a1-6)Glc(a1-6)Glc
In short: (§1)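 Glycan array data came from 3228 arrays in the Consortium for Functional Glycomics database, and only arrays with an available protein sequence were kept. Glycan names were put into IUPAC-condensed notation, and columns mapping to the same glycan were averaged. The binding signal is a within-array Z-score, averaged across arrays of one protein sequence run at different concentrations or buffers and across linkers. A negative Z-score can be read as non-binding.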

[2] = biological target: GlcNAc(a1-4)Gal(b1-4)GlcNAc
In short: as §1

[3] = biological target: GlcNAc(a1-4)Gal(b1-4)GlcNAc(b1-3)Gal(b1-4)[Fuc(a1-3)]GlcNAc(b1-3)Gal(b1-4)[Fuc(a1-3)]GlcNAc
In short: as §1

[4] = biological target: GlcNAc(b1-2)Man(a1-3)[GlcNAc(b1-2)Man(a1-6)]Man(b1-4)GlcNAc(b1-4)GlcNAc
In short: as §1

[5] = biological target: GlcNAc(b1-2)[GlcNAc(b1-4)]Man(a1-3)[GlcNAc(b1-4)][GlcNAc(b1-2)[GlcNAc(b1-6)]Man(a1-6)]Man(b1-4)GlcNAc(b1-4)GlcNAc
In short: as §1

[6] = biological target: GlcNAc(b1-3)Gal(b1-4)GlcNAc
In short: as §1

[7] = biological target: GlcNAc(b1-3)Gal(b1-4)GlcNAc(b1-2)Man(a1-3)[GlcNAc(b1-3)Gal(b1-4)GlcNAc(b1-2)Man(a1-6)]Man(b1-4)GlcNAc(b1-4)GlcNAc
In short: as §1

[8] = biological target: GlcNAc(b1-3)Gal(b1-4)GlcNAc(b1-3)GalNAc
In short: as §1

[9] = biological target: GlcNAc(b1-3)Gal(b1-4)GlcNAc(b1-6)[GlcNAc(b1-3)]Gal(b1-4)GlcNAc
In short: as §1

[10] = biological target: GlcNAc(b1-4)GlcNAc(b1-4)GlcNAc(b1-4)GlcNAc(b1-4)GlcNAc(b1-4)GlcNAc
In short: as §1

[11] = biological target: GlcNAc6S(b1-3)Gal(b1-4)GlcNAc
In short: as §1

Man(a1-2)Man(a1-3)Man = biological target: Man(a1-2)Man(a1-3)Man
In short: as §1

[12] = biological target: Man(a1-3)[Man(a1-6)]Man(a1-6)[Man(a1-3)]Man(b1-4)GlcNAc(b1-4)GlcNAc
In short: as §1

[13] = biological target: Neu5Ac(a2-3)Gal(b1-3)GlcNAc(b1-2)Man
In short: as §1

[14] = biological target: Neu5Ac(a2-3)Gal(b1-3)GlcNAc(b1-2)Man(a1-3)[GlcNAc(b1-4)][Neu5Ac(a2-3)Gal(b1-3)GlcNAc(b1-2)Man(a1-6)]Man(b1-4)GlcNAc(b1-4)GlcNAc
In short: as §1

[15] = biological target: Neu5Ac(a2-3)Gal(b1-3)GlcNAc(b1-3)Gal(b1-3)GlcNAc
In short: as §1

[16] = biological target: Neu5Ac(a2-3)Gal(b1-3)[Fuc(a1-4)]GlcNAc(b1-3)Gal(b1-4)[Fuc(a1-3)]GlcNAc
In short: as §1

[17] = biological target: Neu5Ac(a2-3)Gal(b1-3)[Neu5Ac(a2-6)]GlcNAc(b1-3)[Fuc(a1-3)[Gal(b1-4)]GlcNAc(b1-6)]Gal(b1-4)Glc
In short: as §1

[18] = biological target: Neu5Ac(a2-3)Gal(b1-3)]Neu5Ac(a2-3)Gal(b1-4)]GlcNAc
In short: as §1

[19] = biological target: Neu5Ac(a2-3)Gal(b1-4)GlcNAc(b1-2)Man(a1-3)[GlcNAc(b1-4)][Neu5Ac(a2-3)Gal(b1-4)GlcNAc(b1-2)Man(a1-6)]Man(b1-4)GlcNAc(b1-4)GlcNAc
In short: as §1

[20] = biological target: Neu5Ac(a2-3)Gal(b1-4)GlcNAc(b1-2)[Neu5Ac(a2-3)Gal(b1-4)GlcNAc(b1-6)]Man(a1-6)[Neu5Ac(a2-3)Gal(b1-4)GlcNAc(b1-2)Man(a1-3)]Man(b1-4)GlcNAc(b1-4)GlcNAc
In short: as §1

[21] = biological target: Neu5Ac(a2-3)Gal(b1-4)GlcNAc(b1-6)[Neu5Ac(a2-3)Gal(b1-3)]GalNAc
In short: as §1

[22] = biological target: Neu5Ac(a2-3)Gal(b1-4)[Fuc(a1-3)]GlcNAc(b1-2)Man
In short: as §1

Neu5Ac(a2-3)GalNAc = biological target: Neu5Ac(a2-3)GalNAc
In short: as §1

[23] = biological target: Neu5Ac(a2-6)Gal(b1-4)GlcNAc(b1-2)Man(a1-3)[Man(a1-6)]Man(b1-4)GlcNAc(b1-4)GlcNAc
In short: as §1

[24] = biological target: Neu5Ac(a2-6)Gal(b1-4)GlcNAc(b1-2)Man(a1-6)[GlcNAc(b1-2)Man(a1-3)]Man(b1-4)GlcNAc(b1-4)GlcNAc
In short: as §1

[25] = biological target: Neu5Ac(a2-6)Gal(b1-4)GlcNAc(b1-3)Gal(b1-4)GlcNAc(b1-6)[Gal(b1-3)]GalNAc
In short: as §1

[26] = biological target: Neu5Ac(a2-6)Gal(b1-4)GlcNAc(b1-6)GalNAc
In short: as §1

[27] = biological target: Neu5Ac(a2-6)Gal(b1-4)GlcNAc(b1-6)[Gal(b1-3)]GalNAc
In short: as §1

Neu5Ac(a2-8)Neu5Ac = biological target: Neu5Ac(a2-8)Neu5Ac
In short: as §1

B1: GNL (Galanthus nivalis) (protein)
chain: MGHHHHHHHHYGTLENGHWLMVGMSIFSKDRTVELRMQDDGKLAIYYNDHCAWQSTAQQVNNAKGAVMQGDGNFCIYDKNGKATWHTNTAAPSGDSHTFVSVQDDGNLVLYKNNGATPIWSSKSNK
glycan array binding signal (z-score) [1]: -0.121
glycan array binding signal (z-score) [2]: -0.25
glycan array binding signal (z-score) [3]: -0.175
glycan array binding signal (z-score) [4]: 8.74
glycan array binding signal (z-score) [5]: -0.284
glycan array binding signal (z-score) [6]: -0.226
glycan array binding signal (z-score) [7]: 0.679
glycan array binding signal (z-score) [8]: -0.013
glycan array binding signal (z-score) [9]: -0.255
glycan array binding signal (z-score) [10]: -0.24
glycan array binding signal (z-score) [11]: -0.28
glycan array binding signal (z-score) (Man(a1-2)Man(a1-3)Man): -0.18
glycan array binding signal (z-score) [12]: -0.2
glycan array binding signal (z-score) [13]: -0.208
glycan array binding signal (z-score) [14]: -0.228
glycan array binding signal (z-score) [15]: -0.212
glycan array binding signal (z-score) [16]: -0.191
glycan array binding signal (z-score) [17]: -0.137
glycan array binding signal (z-score) [18]: -0.172
glycan array binding signal (z-score) [19]: -0.295
glycan array binding signal (z-score) [20]: -0.159
glycan array binding signal (z-score) [21]: -0.286
glycan array binding signal (z-score) [22]: -0.295
glycan array binding signal (z-score) (Neu5Ac(a2-3)GalNAc): -0.251
glycan array binding signal (z-score) [23]: 5.43
glycan array binding signal (z-score) [24]: 5.03
glycan array binding signal (z-score) [25]: -0.216
glycan array binding signal (z-score) [26]: -0.235
glycan array binding signal (z-score) [27]: -0.133
glycan array binding signal (z-score) (Neu5Ac(a2-8)Neu5Ac): -0.189
